PubChem BioAssay (Tox21)
Results filed as inconclusive are left out. Entries that show only a call come without a potency. A number with no mark means an inactive call. The source made the active and inactive calls. Unless noted, calls follow the shape of the dose curve; as a rule, active = well fitted curve in the direction sought with a large enough effect in the repeat runs; inconclusive = weak or mixed curves; inactive = no such curve, though single readings can be large; an effect the other way counts as inactive or inconclusive.

Assays:
[1] = target: Retinoic acid receptor RXR-alpha (Homo sapiens) (UniProt P19793); assay: qHTS assay to identify small molecule agonists of the RXR signaling pathway (AID 1159527; calls by dose curve; also: nearly all actives have a fitted effect of over 35% in size)
Chain of Retinoic acid receptor RXR-alpha (Homo sapiens) (P19793 whole entry, looked up): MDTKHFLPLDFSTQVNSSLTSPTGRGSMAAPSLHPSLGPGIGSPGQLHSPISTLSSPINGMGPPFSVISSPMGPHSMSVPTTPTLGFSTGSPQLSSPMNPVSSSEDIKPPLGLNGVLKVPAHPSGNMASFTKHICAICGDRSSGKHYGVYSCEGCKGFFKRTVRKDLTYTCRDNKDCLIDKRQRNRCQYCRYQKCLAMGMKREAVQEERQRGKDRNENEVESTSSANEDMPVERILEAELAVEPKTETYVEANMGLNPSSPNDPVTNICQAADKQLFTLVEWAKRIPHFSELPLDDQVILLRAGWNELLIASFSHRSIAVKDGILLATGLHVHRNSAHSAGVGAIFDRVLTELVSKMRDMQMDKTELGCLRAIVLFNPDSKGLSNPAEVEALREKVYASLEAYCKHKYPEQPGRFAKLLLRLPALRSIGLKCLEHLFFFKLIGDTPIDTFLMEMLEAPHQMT
Procedure, shortened: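 Reporter activation is measured as beta-lactamase activity via FRET substrate cleavage (emission 460/530 nm) in HEK 293T cells expressing an RXR-alpha-driven bla construct, following 16 hr compound exposure at 37 C.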

[2] = qHTS assay to identify small molecule agonists of the RXR signaling pathway - cell viability counter screen (AID 1159529); also: nearly all actives have a fitted effect of over 50% in size
Procedure, shortened: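 Tox21 10K compounds were tested for cytotoxicity against GeneBLAzer RXR-alpha HEK 293T cells grown in 2% charcoal-stripped FBS. Exposure lasted 16 hr at 37 C, 5% CO2; viability read by CellTiter-Glo luminescence.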

[3] = qHTS assay to identify small molecule antagonists of the retinoid acid receptor (RAR) signaling pathway - cell viability counter screen (AID 1159551); also: nearly all actives have a fitted effect of over 35% in size
Procedure, shortened: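 C3RL4 RARE-luciferase cells, 1,000/well, incubated overnight, then dosed with compound plus 1 uM retinol (final). After 6 hr at 37 C, viability read by CellTiter-Glo ATP luminescence following 30 min at room temperature.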

[4] = qHTS assay to identify small molecule antagonists of the retinoic acid receptor (RAR) signaling pathway (AID 1159552; also: nearly all actives have a fitted effect of over 50% in size)
Procedure, shortened: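 Overnight-plated C3RL4 reporter cells get compound, then retinol to 1 uM final; plates sit 6 hr at 37 C, 5% CO2. A luciferase reagent is added and light output recorded after 30 min at room temperature.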

[5] = qHTS assay to identify small molecule agonists of the retinoic acid receptor (RAR) signaling pathway (AID 1159553); settings: C3RL4 RARE luciferase reporter, agonist, 6 h; activation: at 73.3 µM (top of the series)
Procedure, shortened: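 C3RL4 RARE-luciferase cells were seeded at 1,000/well and grown overnight at 37 C, then exposed to compounds for 6 hr at 37 C, 5% CO2. Luciferase reagent was added and luminescence was read after 30 min at room temperature.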

[6] = target: Luciferin 4-monooxygenase (Photinus pyralis) (UniProt P08659); assay: qHTS assay to identify small molecule inhibitors of firefly luciferase (AID 1224835); also: nearly all actives have a fitted effect of over 25% in size
Chain of Luciferin 4-monooxygenase (Photinus pyralis) (P08659 whole entry, looked up): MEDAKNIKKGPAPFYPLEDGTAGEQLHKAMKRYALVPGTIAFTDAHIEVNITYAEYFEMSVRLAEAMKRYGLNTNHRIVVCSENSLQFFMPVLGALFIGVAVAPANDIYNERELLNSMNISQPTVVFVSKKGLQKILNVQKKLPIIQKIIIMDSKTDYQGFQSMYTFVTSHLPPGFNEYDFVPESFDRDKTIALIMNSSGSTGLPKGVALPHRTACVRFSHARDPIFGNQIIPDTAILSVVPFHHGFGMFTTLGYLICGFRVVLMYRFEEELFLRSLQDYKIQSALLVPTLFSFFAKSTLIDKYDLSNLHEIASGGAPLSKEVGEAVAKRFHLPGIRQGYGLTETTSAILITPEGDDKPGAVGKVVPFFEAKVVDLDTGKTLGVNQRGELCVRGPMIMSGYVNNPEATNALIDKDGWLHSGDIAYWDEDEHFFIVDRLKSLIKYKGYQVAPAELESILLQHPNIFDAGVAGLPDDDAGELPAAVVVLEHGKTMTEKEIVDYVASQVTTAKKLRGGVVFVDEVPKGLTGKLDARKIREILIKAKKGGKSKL
Procedure, shortened: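 Quantitative HTS format; KM concentrations of both substrates. Purified P. pyralis FLuc activity quantified from luminescence images.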

[7] = qHTS assay to identify small molecule antagonists of the constitutive androstane receptor (CAR) signaling pathway - cell viability counter screen (AID 1224837); also: nearly all actives have a fitted effect of over 45% in size
Procedure, shortened: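 HepG2 cells stably carrying hCAR and CYP2B6-2.2kb reporter, stimulated with 50 nM CITCO and compounds at 15 concentrations for 23 h at 37 C. Viability measured by CellTiter-Fluor fluorescence.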

[8] = qHTS assay to identify small molecule antagonists of the estrogen related receptor signaling pathway with the pleiotropic PPARgamma coactivator (PGC) from Tox21 10K library - cell viability counter screen (AID 1224840; active = well fitted cell-killing curve with a large enough effect in the repeat runs, not every such curve was filed as active; also: nearly all actives have a fitted effect of over 40% in size)
Procedure, shortened: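 PGC/ERR cells (2,000/well) plated 6 h, then compound-treated for 17.5 h at 37 C. Viability measured by CellTiter-Fluor fluorescence after 30 min at 37 C, multiplexed with the pathway assay.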

[9] = target: Thyrotropin receptor (Homo sapiens) (UniProt P16473); assay: qHTS assay to identify small molecule agonists of the thyroid stimulating hormone receptor (TSHR) signaling pathway (AID 1224843; calls by dose curve; also: nearly all actives have a fitted effect of over 45% in size)
Chain of Thyrotropin receptor (Homo sapiens) (P16473 whole entry, looked up): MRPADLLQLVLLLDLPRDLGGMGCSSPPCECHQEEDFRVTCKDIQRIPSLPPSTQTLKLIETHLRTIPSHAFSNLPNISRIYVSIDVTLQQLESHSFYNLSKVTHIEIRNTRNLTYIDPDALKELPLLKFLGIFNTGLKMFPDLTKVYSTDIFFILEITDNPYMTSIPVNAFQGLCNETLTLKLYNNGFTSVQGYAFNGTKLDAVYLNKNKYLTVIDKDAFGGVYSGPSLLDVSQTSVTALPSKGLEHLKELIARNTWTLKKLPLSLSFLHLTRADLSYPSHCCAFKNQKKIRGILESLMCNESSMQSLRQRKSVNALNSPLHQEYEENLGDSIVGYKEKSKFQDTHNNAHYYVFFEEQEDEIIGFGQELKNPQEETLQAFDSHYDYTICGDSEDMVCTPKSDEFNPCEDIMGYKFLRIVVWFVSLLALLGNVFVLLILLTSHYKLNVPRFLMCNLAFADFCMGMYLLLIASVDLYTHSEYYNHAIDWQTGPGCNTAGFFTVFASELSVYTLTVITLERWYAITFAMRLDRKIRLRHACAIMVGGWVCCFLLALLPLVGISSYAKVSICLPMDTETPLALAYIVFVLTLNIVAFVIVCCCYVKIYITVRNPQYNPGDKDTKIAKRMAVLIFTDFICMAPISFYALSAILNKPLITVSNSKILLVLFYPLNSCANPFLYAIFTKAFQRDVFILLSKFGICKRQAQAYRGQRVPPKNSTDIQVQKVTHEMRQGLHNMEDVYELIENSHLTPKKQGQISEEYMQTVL
Procedure, shortened: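 TSHR-expressing HEK293 cells (800 per well) were exposed to compounds for 30 min at room temperature. cAMP was then detected by HTRF competition with cAMP-d2 and anti-cAMP cryptate, read after 1 h at room temperature. Fifteen concentrations, triplicate.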

[10] = qHTS assay to identify small molecule agonists of the hypoxia (HIF-1) signaling pathway - cell viability counter screen (AID 1224844; calls by dose curve; also: nearly all actives have a fitted effect of over 50% in size)
Procedure, shortened: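 HRE-bla ME-180 cells, 2,000/well in 0.5% dialyzed FBS medium, treated 17 h at 37C with compounds. Viability read in the same wells as the bla reporter, by CellTiter-Glo luminescence after 30 min at room temperature.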

[11] = qHTS assay to identify small molecule agonists of H2AX (AID 1224845; active = well fitted activation curve with a large enough effect in the signal ratio in the repeat runs, not every such curve was filed as active; the % refers to the signal ratio)
Procedure, shortened: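 Wild-type CHO-K1 cells plated overnight, then exposed 3 hr at 37C to compounds at 15 concentrations (0.76% DMSO). Lysed, then HTRF anti-pH2AX(S139)-cryptate/anti-H2AX-d2 detection after 24 hr at room temperature; emissions 665 and 620 nm.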

[12] = qHTS assay to identify small molecule agonists of the hypoxia (HIF-1) signaling pathway (AID 1224846; active = well fitted activation curve with a large enough effect in the signal ratio in the repeat runs, not every such curve was filed as active; the % refers to the signal ratio)
Procedure, shortened: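 HRE-bla ME-180 beta-lactamase reporter cells in medium with 0.5% dialyzed FBS, pre-incubated 5 h then exposed to compounds 17 h at 37C, 5% CO2; reporter induction read with CCF4-AM FRET substrate.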

[13] = qHTS assay to identify small molecule agonists of H2AX - cell viability counter screen (AID 1224847; calls by dose curve; also: top concentration of the series differs between compounds; nearly all actives have a fitted effect of over 30% in size)
Procedure, shortened: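 Viability of CHO-K1 (wild type) cells after 3 hr compound exposure was measured by CellTiter-Glo luminescence.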

[14] = qHTS assay to identify small molecule antagonists of the estrogen related receptor (ERR) signaling pathway from Tox21 library - cell viability counter screen (AID 1224834); also: nearly all actives have a fitted effect of over 30% in size
Procedure, shortened: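 ERR reporter cells, 2,000 per well, rested 6 h, then exposed to compound in DMSO for 17.5 hours at 37 C. Viability read as fluorescence after 30 min with CellTiter-Fluor.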

[15] = qHTS assay to identify small molecule agonists of the constitutive androstane receptor (CAR) signaling pathway - cell viability counter screen (AID 1224836); also: nearly all actives have a fitted effect of over 45% in size
Procedure, shortened: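 Fluorescence from CellTiter-Fluor indicates live cells after 23 h exposure. The human hepatoma line expresses hCAR and a CYP2B6-2.2kb reporter. Incubation medium contains 0.75 uM PK11195 (final).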

[16] = target: Nuclear receptor subfamily 1 group I member 3 (Homo sapiens) (UniProt Q14994); assay: qHTS assay to identify small molecule antagonists of the constitutive androstane receptor (CAR) signaling pathway (AID 1224838); also: nearly all actives have a fitted effect of over 40% in size
Chain of Nuclear receptor subfamily 1 group I member 3 (Homo sapiens) (Q14994 whole entry, looked up): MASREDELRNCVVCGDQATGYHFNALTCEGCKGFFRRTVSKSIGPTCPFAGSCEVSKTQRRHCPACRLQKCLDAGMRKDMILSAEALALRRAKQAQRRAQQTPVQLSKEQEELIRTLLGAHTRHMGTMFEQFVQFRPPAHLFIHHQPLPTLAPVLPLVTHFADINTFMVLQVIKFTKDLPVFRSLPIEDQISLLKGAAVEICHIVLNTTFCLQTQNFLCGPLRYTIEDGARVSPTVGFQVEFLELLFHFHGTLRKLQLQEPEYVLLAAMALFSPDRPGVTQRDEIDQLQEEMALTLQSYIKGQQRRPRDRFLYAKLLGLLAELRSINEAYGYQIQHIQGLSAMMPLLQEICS
Procedure, shortened: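 HepG2 cells stably carrying hCAR and a CYP2B6-2.2kb luciferase reporter, seeded 4 hrs before compound (15 concentrations). Stimulated with 50 nM CITCO for 24 hr at 37 C. ONE-Glo luminescence read after 30 min at room temperature.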

[17] = target: Nuclear receptor subfamily 1 group I member 3 (Homo sapiens) (UniProt Q14994); assay: qHTS assay to identify small molecule agonists of the constitutive androstane receptor (CAR) signaling pathway (AID 1224839); also: nearly all actives have a fitted effect of over 15% in size
Procedure, shortened: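 Stable hCAR/CYP2B6-2.2kb HepG2 line in DMEM with 10% FBS; compounds (15 concentrations) and 0.75 uM PK11195 final, 24 h at 37 C/5% CO2, then ONE-Glo luminescence after 30 min.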

[18] = qHTS assay to identify small molecule antagonists of the estrogen related receptor signaling pathway with the pleiotropic PPARgamma coactivator (PGC) from Tox21 10K library (AID 1224841; call rule not given here; also: actives are mostly falling curves and most rising ones were filed inactive; nearly all actives have a fitted effect of over 50% in size; also: potency is read from the fitted curve at half-maximal effect)
Procedure, shortened: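 PGC/ERR cell line, 2,000 cells/well, pre-incubated 6 hours at 37 C, then exposed to compounds for 18 hours at 37 C; luciferase read with One-Glo luminescence after 30 min at room temperature.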

[19] = qHTS assay to identify small molecule agonists of the estrogen related receptor signaling pathway with the pleiotropic PPARgamma coactivator (PGC) from Tox21 10K library (AID 1224842); also: nearly all actives have a fitted effect of over 15% in size
Procedure, shortened: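 PGC/ERR reporter cells (NTP line) were seeded 2,000 per well, rested 6 h at 37 C/5% CO2, then pin-dosed with compounds in DMSO for 18 h at 37 C; luciferase read by One-Glo luminescence after 30 min at room temperature.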

[20] = qHTS assay to identify small molecule antagonists of the estrogen related receptor (ERR) signaling pathway from Tox21 library (AID 1224848); also: nearly all actives have a fitted effect of over 50% in size; also: potency is read from the fitted curve at half-maximal effect
Procedure, shortened: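 Cells: ERR line, 2,000/well; 6 h preincubation 37 C/5% CO2. Cpd in DMSO via pin tool; 18 h, 37 C. ONE-Glo, 30 min RT, luminescence.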

Row | Compound | Potency [1] | outcome [2] | outcome [3] | Potency [4] | Potency [5] | Potency [6] | Potency [7] | outcome [8] | outcome [9] | outcome [10] | outcome [11] | outcome [12] | Potency [13] | Potency [14] | outcome [15] | Potency [16] | Potency [17] | Potency [18] | outcome [19] | Potency [20]
1 | CN[C@@H]1[C@H](O)[C@H](NC)[C@H]2O[C@@]3(O)C(=O)C[C@@H](C)O[C@H]3O[C@@H]2[C@H]1O | inactive | inactive | inactive | inactive | inactive | inactive | inactive | inactive | inactive | inactive | inactive | inactive | inactive | – | – | – | – | – | – | –
2 | c1ccc(CNc2ncnc3nc[nH]c23)cc1 | inactive | inactive | inactive | inactive | inactive | – | – | inactive | inactive | inactive | inactive | – | inactive | inactive | – | – | – | – | – | –
3 | FC(F)(F)/C(=N\OCC1OCCO1)c1ccc(Cl)cc1 | inactive | inactive | inactive | inactive | inactive | – | inactive | inactive | – | inactive | inactive | inactive | inactive | – | inactive | inactive | inactive | – | – | –
4 | C[C@H](CCC(=O)NCC(=O)O)[C@H]1CC[C@H]2[C@@H]3[C@H](O)C[C@@H]4C[C@H](O)CC[C@]4(C)[C@H]3C[C@H](O)[C@]12C | inactive | inactive | inactive | inactive | inactive | inactive | inactive | inactive | inactive | – | inactive | – | inactive | – | inactive | – | – | inactive | inactive | inactive
5 | CC(=O)OC(C)c1ccccc1 (stereo not given) | inactive | inactive | inactive | inactive | inactive | inactive | inactive | inactive | – | inactive | inactive | inactive | inactive | – | – | inactive | inactive | – | – | –
6 | COc1ccc(/C=N/NC(=O)c2ccncc2)cc1OC | inactive | inactive | inactive | inactive | inactive | inactive | inactive | inactive | inactive | inactive | – | inactive | inactive | – | inactive | – | – | – | – | –
7 | C=CCOc1c(Br)cc(C(C)(C)c2cc(Br)c(OCC=C)c(Br)c2)cc1Br | inactive | inactive | inactive | inactive | inactive | inactive | inactive | inactive | inactive | inactive | inactive | inactive | inactive | – | inactive | – | – | 26.6 µM (active) | inactive | 29.9 µM (active)
8 | O=C1CC[C@H](C(=O)N2CCCCC2)N1 | inactive | inactive | inactive | inactive | inactive | – | inactive | inactive | inactive | inactive | inactive | inactive | inactive | – | inactive | – | – | – | – | –
9 | CC(C)CCC(=O)CCC(C)C | inactive | inactive | inactive | inactive | inactive | inactive | inactive | inactive | inactive | – | – | inactive | inactive | – | inactive | – | – | inactive | inactive | inactive
